PubChem BioAssay
Calls of active or inactive are those of the source.

Experiments:
[1] = compound effects on lung adenocarcinoma cell viability – A549, calcein-AM fluorescence, 48 h, basal, profiling panel (AID 1162); details: higher = more signal
[2] = compound effects on differentiated 3T3-L1 adipocyte viability – cell-based, 3T3-L1 adipocytes, calcein-AM fluorescence, 48 h, basal, profiling panel (AID 1163); details: 3T3-L1 adipocytes viability, higher = more signal
[3] = compound effects on hepatocellular carcinoma cell viability – HepG2, calcein-AM fluorescence, 48 h, basal, profiling panel (AID 1164); details: higher = more signal
[4] = compound effects on multiple myeloma cell viability – MM1S, calcein-AM fluorescence, 48 h, basal, profiling panel (AID 1165); details: higher = more signal;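 also: viability of MM1S multiple myeloma cells under basal unstimulated conditions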
[5] = calcein-AM signal in unstimulated myeloma cells – cell-based, calcein-AM fluorescence, 48 h, PK04 Diversity Set, profiling panel (AID 1166); details: RPMI8226 myeloma viability, higher = more signal;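 also: cells grown under basal conditions without added stimulus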
[6] = JC-1 mitochondrial signal, unstimulated HepG2 cells – cell-based, JC-1 fluorescence, 24 h, 100 nL compound, profiling panel (AID 1167); details: HepG2 mitochondrial potential, higher = more signal
[7] = JC-1 mitochondrial signal, unstimulated adipocytes – cell-based, JC-1 fluorescence, 3T3-L1 adipocytes, 24 h, 100 nL compound, profiling panel (AID 1168); details: JC-1 mitochondrial fluorescence, higher = more signal, called active from +8 up or from −8 down
[8] = JC-1 mitochondrial signal, unstimulated myeloma cells – cell-based, JC-1 fluorescence, RPMI8226, 24 h, 100 nL compound, profiling panel (AID 1169); details: JC-1 mitochondrial potential fluorescence, higher = more signal
[9] = JC-1 mitochondrial signal, unstimulated MM1S myeloma – cell-based, JC-1 fluorescence, 24 h, 100 nL compound, profiling panel (AID 1170); details: MM1S mitochondrial potential, higher = more signal
[10] = resazurin metabolic signal in A549 cells – cell-based, resazurin fluorescence, 24 h, PK04 Diversity Set, profiling panel (AID 1171); details: A549 viability, higher = more signal, called active from +8 up or from −8 down
Also: test concentration not given here.

SMILES | z-score [1] | z-score [2] | z-score [3] | z-score [4] | z-score [5] | z-score [6] | z-score [7] | z-score [8] | z-score [9] | z-score [10]
O=C1[C@H]2[C@H]3[C@H](O)[C@H](O)CC(=NOC[C@@H](O)COCc4ccco4)[C@H]3CC[C@H]2C(=O)N1C1CCCCC1 | -1.03 | 0.979 | 0.187 | 0.29 | -1.01 | -0.322 | -0.236 (inactive) | -1.02 | -0.611 | -0.381 (inactive)
CC(C)CN1CCc2nc(-c3ccccc3)c3c(c2CC1)CO[C@@H](C)C3 | 0.277 | 0.493 | -0.0216 | -2.48 | -1.32 | 0.93 | 0.163 (inactive) | 0.0637 | 0.75 | 0.569 (inactive)
CC(C)NC(=O)[C@@]1(c2ccc([N+](=O)[O-])cc2)CC(=O)N(CC23CC4CC(CC(C4)C2)C3)[C@@H]1c1ccc(CO)cc1I | -1.58 | 0.58 | -4.89 | -3.8 | -4.29 | 0.421 | 0.402 (inactive) | -0.929 | -2.08 | -3.65 (inactive)
CCN1C(=O)[C@H]2[C@H]3[C@H](O)[C@H](O)CC(=NOCc4ccccc4)[C@@H]3CC[C@H]2C1=O | 0.391 | 0.817 | 1.43 | 0.565 | -0.714 | 0.402 | 0.752 (inactive) | -0.0637 | -0.758 | -0.725 (inactive)
CC(C)(C)OC(=O)CC[C@]1(C(N)=O)COC(c2ccc(OCCCO)cc2)=N1 | 0.371 | 0.0132 | 0.0668 | 0.909 | -0.881 | -0.143 | -0.0265 (inactive) | 0.484 | -0.284 | -1.05 (inactive)
CCCNC(=O)[C@@H]1c2ccccc2C(=O)N(c2ccc(C)cn2)[C@H]1c1ccc(CO)cc1 | -0.293 | -0.857 | -0.108 | -0.336 | -0.0505 | -0.833 | 0.123 (inactive) | 0.657 | -0.351 | 0.418 (inactive)
C[C@@H]1C=CCC(=O)OC[C@H](C)C(=O)N[C@@H](C)C(=O)OC1 | 0.195 | -0.112 | -0.532 | -0.131 | -0.275 | 0.391 | -0.871 (inactive) | -0.0436 | -1.26 | 0.156 (inactive)
COC(=O)[C@H](C)NC(=O)[C@@H](C)CO | -0.562 | 0.945 | -0.524 | 0.363 | -1.21 | -0.355 | -0.0968 (inactive) | -0.04 | 0.384 | -0.939 (inactive)
O=C1C[C@@H](O)[C@@H](O)[C@@H]2[C@@H]3C(=O)N(C4CCCCC4)C(=O)[C@@H]3CC[C@H]12 | 0.18 | 0.0589 | 0.0702 | -0.148 | -0.189 | -0.401 | -0.364 (inactive) | 0.0892 | -0.354 | 0.386 (inactive)
CO[C@@H]1COC(=O)CC=C[C@@H](C)[C@@H]2C=C[C@H](O)[C@@H](COC(=O)[C@H](C)NC(=O)CC=C[C@H]1C)O2 | 0.495 | 0.29 | -0.857 | 0.23 | 0.706 | -0.086 | -1.62 (inactive) | 0.583 | -0.385 | 0.612 (inactive)
[N-]=[N+]=Nc1ccccc1C[C@@]1(C(N)=O)N=C(c2ccc(OCCCO)cc2)O[C@@H]1c1ccccc1 | -0.391 | 1.73 | -0.515 | -2.86 | -2.94 | 0.57 | -0.433 (inactive) | -0.778 | -0.988 | -0.732 (inactive)
CCCC[C@@H](O)C1=C(C)C[C@H]2C(=O)N(Cc3ccccc3)C(=O)[C@H]2[C@H]1CO | 0.35 | 0.356 | -0.0592 | -0.0699 | 1.09 | 0.579 | 0.164 (inactive) | -0.0812 | -0.785 | 0.453 (inactive)
CCCCCN1CC=CC23O[C@@H]4C=CCOC(=O)[C@@H]4[C@H]2C(=O)N(C(CO)C(C)C)[C@@H]3C1=O (stereo not given in full) | -0.0343 | -0.372 | -0.0721 | 0.949 | 0.12 | -0.794 | 0.196 (inactive) | -0.0576 | 0.782 | 0.0963 (inactive)
COc1ccc(O[C@H]2C=C[C@@H](c3ccccc3)O[C@@H]2CON=C[C@@H](C)[C@H](OCc2ccccc2)C(C)C)cc1 | 0.688 | -0.106 | 1.7 | 0.553 | -0.903 | 0.46 | 0.732 (inactive) | -0.0803 | -0.486 | -0.463 (inactive)
O=C1[C@H]2[C@H]3[C@H](O)[C@H](O)CC(=NO[C@@H]4O[C@H](CO)[C@@H](O)[C@H](O)[C@H]4O)[C@@H]3CC[C@H]2C(=O)N1Cc1ccc2c(c1)OCO2 | -0.575 | 1.13 | -0.874 | -0.778 | -1.06 | 0.221 | -1.34 (inactive) | -0.981 | 0.386 | 0.159 (inactive)
CCOC(=O)[C@H](Cc1ccccc1)NC(=O)CCC1CC(OC(=O)NCc2ccc3c(c2)OCO3)CC2(CCCC(COC(=O)NCC(c3ccccc3)c3ccccc3)O2)O1 (stereo not given in full) | 1.85 | -0.683 | -0.538 | -3.38 | -3.61 | 1.37 | -0.717 (inactive) | -0.77 | -1.95 | 0.174 (inactive)

SMILES | z-score [1] | z-score [2] | z-score [3] | z-score [4] | z-score [5] | z-score [6] | z-score [7] | z-score [8] | z-score [9] | z-score [10]
C[C@@H]1CC[C@H]2C(=O)O[C@H](COc3ccc(C(C)(C)C)cc3)CN2[C@H]1c1ccc(Br)cc1 | 1.29 | 0.0543 | 0.0624 | -0.232 | -0.0964 | -1.12 | -0.204 (inactive) | -0.132 | 0.621 | 1.19 (inactive)
COc1ccc(O[C@@H]2[C@H](O)CO[C@H]2C=CC#Cc2ccccc2)cc1 | -0.128 | 0.392 | 0.0395 | -2.54 | -0.0849 | -0.445 | -0.403 (inactive) | 0.617 | 0.113 | 0.357 (inactive)
CC(C)[Si]1(C(C)C)O[C@@H](c2ccccc2)c2cc(C3CC3)nc(-c3ccccc3)c21 | -0.447 | -0.483 | -0.244 | -2.2 | -1.35 | -1.8 | -0.092 (inactive) | -0.781 | -0.192 | 1.44 (inactive)
CCOC(=O)NN=C1C[C@@H](O)[C@@H](O)[C@@H]2[C@@H]3C(=O)N(CC)C(=O)[C@@H]3CC[C@@H]12 | 0.296 | -0.538 | 0.322 | 0.0379 | 0.288 | -0.495 | -0.852 (inactive) | -0.151 | -0.662 | 0.45 (inactive)
CCCNC(=O)[C@@H]1c2ccccc2C(=O)N(Cc2ccccc2Cl)[C@H]1c1ccc(CO)cc1 | 2.5 | 1.42 | 2.37 | -0.138 | 1.23 | 3.3 | 0.0089 (inactive) | 0.325 | 0.661 | 2.06 (inactive)
CC(CCC(=O)OC[C@H]1O[C@H](C#Cc2ccccc2)C=C[C@@H]1Oc1ccc(C)cc1)=NOC[C@@H](O)COCc1ccco1 | 0.303 | -0.135 | -0.45 | -2.4 | -2.27 | -1.54 | 0.324 (inactive) | -0.31 | -1.31 | -0.0838 (inactive)
Cc1ccc(S[C@]2(C(=O)NCC(F)(F)F)CC(=O)N(Cc3ccccc3Cl)[C@@H]2c2ccc(CO)cc2I)cc1 | -1.08 | -0.798 | 0.995 | -2.24 | -2.67 | 0.627 | -0.541 (inactive) | -0.566 | -1.18 | 0.318 (inactive)
CO[C@H]1COC(=O)[C@@H]2CCCN2C(=O)[C@@H](C)COC(=O)CC=C[C@@H]1C | 0.12 | -0.142 | -0.364 | -0.122 | 0.358 | 0.00983 | -0.418 (inactive) | 0.604 | 0.0689 | 0.314 (inactive)
O=C1[C@H]2[C@H]3[C@H](O)[C@H](O)CC(=NOC[C@@H](O)COCc4ccco4)[C@H]3CC[C@H]2C(=O)N1c1cccc(Oc2ccccc2)c1 | 1.26 | 0.01 | -0.463 | 0.511 | 0.977 | 0.526 | 0.994 (inactive) | 0.682 | -1.2 | 0.26 (inactive)
COC(=O)CC=C[C@@H](C)[C@H](OC)c1ccccc1Br | 0.408 | -0.662 | 0.99 | -0.154 | -1.15 | 0.845 | -0.288 (inactive) | 0.0131 | -0.515 | -0.0428 (inactive)
CCOC(=O)CCN1C(=O)[C@H]2[C@H]3[C@H](O)[C@H](O)CC(=NOCc4ccccc4)[C@@H]3CC[C@H]2C1=O | 0.16 | 0.112 | -0.149 | -0.104 | 1.16 | -0.761 | -0.522 (inactive) | -0.043 | -0.362 | -0.0452 (inactive)
C=C(CCCC)C(=O)CC[C@@H](OC(C)=O)c1cccc(OCCO)c1 | -0.985 | -1.33 | -2.45 | -2.53 | -2.28 | -0.974 | -0.673 (inactive) | 0.452 | -0.238 | -0.713 (inactive)
CCOC(=O)C[C@H]1[C@H](OC(=O)c2cc3ccccc3oc2=O)[C@@H](NC(=O)c2ccc3ccccc3n2)c2cc(OCCCO)ccc2N1C(=O)c1ccccc1 | 0.321 | 2.22 | 0.11 | 0.204 | -0.785 | -0.187 | -0.408 (inactive) | -0.264 | -0.0996 | -0.881 (inactive)
CC[C@@H](c1ccccc1)n1c(=O)n2n(c1=O)[C@H]1[C@H](O)[C@@H]3O[C@@H]3C(=NOCC(C)C)[C@H]1CC2 | -0.342 | 0.245 | -0.389 | -0.288 | 0.44 | -1.16 | -1.67 (inactive) | -0.0693 | 0.448 | 0.276 (inactive)
CCc1cc2c(nc1CC)CCN(CCC(C)=NOC[C@@H](O)COCc1ccco1)C2 | 0.902 | 0.592 | 0.526 | -0.548 | -0.862 | 1.44 | -0.901 (inactive) | -0.824 | 0.581 | -0.527 (inactive)
CC(=O)OC[C@H]1O[C@H](CCON=C(C)CCN2CCc3nc(-c4ccccc4)c(-c4ccccc4)cc3C2)C=C[C@@H]1OC(C)=O | 0.396 | 0.235 | 0.2 | -2.16 | 0.091 | -0.273 | -1.4 (inactive) | 0.168 | -0.594 | 0.783 (inactive)
